# Test results published in PubChem BioAssay (NCATS).
# Where “and” joins values, the source holds several entries; their conditions need not be identical. Identical values can stand only once. Records with an inconclusive call do not appear. A call without a number means that no potency is given here. Calls of active or inactive are those of the source. Unless noted, calls come from the whole dose curve.
# How the values were obtained:
# [1] = Cell Viability - HepG2 (AID 433); conditions: qHTS;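 note: potency is the fitted concentration of half-maximal effect; cells exposed to compound for 40 hours; potency for ATP loss meaning cytotoxicity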
# Method in brief: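 Cytotoxicity read as ATP loss (CellTiter-Glo luminescence) after 40 hr compound exposure of HepG2, 1500 cells/well, 37 °C. AC50 by Hill equation; 0% set by DMSO, 100% inhibition by 100 uM tamoxifen.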
# [2] = target: Mitogen-activated protein kinase 10 (Mus musculus) (UniProt Q61831); assay: JNK3 AlphaScreen Assay (AID 530; active = well fitted curve in either direction with a large enough effect, not every such curve was filed as active;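 note: kinase came from lysate of stimulated human HepG2 cells; signal reports phosphorylation of biotinylated GST-cJun 1-79 at Ser73 with 10 µM ATP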); conditions: JNK3 lysate, c-Jun phosphorylation; series mostly up to 57.1 µM
# Method in brief: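 Activity was read by AlphaScreen after JNK3-containing HepG2 lysate (cytokine pre-activated) phosphorylated biotinylated GST-cJun with 10 uM ATP at room temperature. Phospho-Ser73 cJun antibody with Protein-A acceptor beads provided detection.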
# [3] = Cell Viability - NIH 3T3 (AID 541; active = well fitted curve in the direction sought with a large enough effect; an effect the other way counts as inactive or inconclusive;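 note: cells exposed to compound for 40 hours; nearly all actives have a fitted effect of over 25% in size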; note: potency is the fitted concentration of half-maximal effect); conditions: NIH 3T3 cell viability, qHTS; activity change, negative = cytotoxicity: at 92.2 µM (top of the series)
# Method in brief: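 Cells seeded at 1000/well, rested 5 hr at 37 °C, then dosed and incubated 40 hr at 37 °C. CellTiter-Glo added, 20 min room temperature, luminescence read. AC50 by Hill fit.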
# [4] = Cell Viability - LYMP2-001 (AID 921; active = well fitted curve in the direction sought with a large enough effect; an effect the other way counts as inactive or inconclusive; note: nearly all actives have a fitted effect of over 70% in size); conditions: LYMP2-001 lymphoblastoid cell viability; series mostly up to 92.2 µM
# Method in brief: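 Cellular ATP loss read by luciferase luminescence after 24 h compound exposure at 37 C in complete medium. LYMP2-001 lymphoblastoid cells, 2500/well; qHTS concentration-response data fitted with Hill equation for AC50.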
# [5] = target: Glucocorticoid receptor (Homo sapiens) (UniProt P04150); assay: qHTS assay for small molecule agonists of glucocorticoid receptor signaling (AID 588532; active = well fitted curve in the direction sought with a large enough effect in the signal ratio, with a control signal flat; the % refers to the signal ratio); conditions: HeLa MMTV-bla, beta-lactamase ratio, agonist, 18 h; stronger effect = higher value; percent of dexamethasone control, DMSO zero
# Method in brief: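 MMTV-bla HeLa beta-lactamase reporter cells in 1% charcoal/dextran FBS medium, compounds up to 92 uM for 18 h at 37 C, CCF4 readout; normalized to 0.1 uM dexamethasone (100%), EC50 and efficacy from Hill fits.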
# [6] = target: Glucocorticoid receptor (Homo sapiens) (UniProt P04150); assay: qHTS assay for small molecule antagonists of glucocorticoid receptor signaling (AID 588533; active = well fitted inhibition curve with a large enough effect in the signal ratio, with a control signal flat, not every such curve was filed as active; the % refers to the signal ratio); conditions: HeLa MMTV-bla, GRE beta-lactamase ratio, antagonist mode, 18 h; series mostly up to 76.8 µM
# Method in brief: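 Antagonist-mode qHTS: compound titrations added to GRE-bla HeLa cells, then dexamethasone 2 nM final; 18 h, 37 C. CCF4 FRET fluorescence normalized to dexamethasone and DMSO; IC50 from Hill fit.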
# [7] = qHTS assay for small molecule antagonists of peroxisome proliferator-activated receptor delta signaling (AID 588535; active = well fitted inhibition curve with a large enough effect in the signal ratio, with a control signal flat, not every such curve was filed as active; the % refers to the signal ratio;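 for max response: cells co-treated with a PPAR-delta agonist as stimulator during compound exposure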); conditions: HEK293T PPARd-UAS-bla, beta-lactamase FRET ratio, 18 h; 460 nm channel
# Method in brief: (§1)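 Fluorescence from CCF4-loaded GeneBLAzer PPAR-delta-UAS-bla HEK293T cells (2 hrs RT loading) quantified reporter inhibition after an 18 hr, 37 C compound exposure across a titration.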
# [8] = target: Peroxisome proliferator-activated receptor delta (Homo sapiens) (UniProt Q03181); assay: as above; conditions: HEK293T PPARd-UAS-bla, beta-lactamase FRET ratio, 18 h; series mostly up to 76.7 µM
# Method in brief: as §1
# [9] = target: Peroxisome proliferator-activated receptor gamma (Homo sapiens) (UniProt P37231); assay: qHTS assay for small molecule agonists of peroxisome proliferator-activated receptor gamma signaling (AID 588536; active = well fitted curve in the direction sought with a large enough effect in the signal ratio, with a control signal flat, not every such curve was filed as active; the % refers to the signal ratio); conditions: HEK293 PPARg-UAS-bla, beta-lactamase ratio, 16 h, percent of rosiglitazone response, DMSO as zero; series mostly up to 76.7 µM
# Method in brief: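 Beta-lactamase reporter read-out: CCF4 fluorescence (ex 405, em 460/530 nm) after 2 h at RT. HEK293 GeneBLAzer cells were treated for 16 h at 37 C. Hill fits gave EC50 and efficacy versus 2 uM rosiglitazone (100%) and DMSO (0%).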
# [10] = target: Thyroid hormone receptor beta (Homo sapiens) (UniProt P10828); assay: qHTS assay for small molecule antagonists of thyroid hormone receptor beta signaling (AID 588547; active = well fitted inhibition curve with a large enough effect in the signal ratio, with a control signal flat, not every such curve was filed as active; the % refers to the signal ratio;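 note: cells stimulated with 0.4 nM T3 agonist during compound exposure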); conditions: TR-UAS-bla HEK293, beta-lactamase ratio, antagonist mode, 18 h
# Method in brief: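 TR-UAS-bla GripTite HEK293 cells in 2% charcoal/dextran FBS medium; compounds 0.59 nM to 92 uM with T3 at 0.4nM final, 18 h at 37 C. Beta-lactamase read by CCF4 fluorescence (460/530 nm); Hill fits gave IC50 and efficacy.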
# [11] = qHTS assay for small molecule agonists of the antioxidant response element (ARE) signaling pathway (AID 651741; active = well fitted activation curve with a large enough effect in the signal ratio; the % refers to the signal ratio; note: potency is the fitted concentration of half-maximal effect); conditions: HepG2 ARE-bla reporter, beta-lactamase FRET ratio, 16 h; series mostly up to 96 µM
# Method in brief: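 Stably integrated ARE-beta-lactamase reporter HepG2 cells; 16 h compound incubation, 37 C; LiveBLAzer FRET substrate 2 h at room temperature; fluorescence intensity.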
# [12] = qHTS assay for small molecule activators of the nuclear factor-kappa B (NF-kB) signaling pathway (AID 651749; active = well fitted activation curve with a large enough effect in the signal ratio; the % refers to the signal ratio); conditions: NF-kB-bla ME-180 cells, beta-lactamase FRET ratio, 16 h; stronger effect = higher value
# Method in brief: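 In this qHTS format, compounds acting as activators increase NF-kB-driven beta-lactamase in ME-180 cells, measured as disrupted FRET after 16 hr exposure at 37C and 5% CO2.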
# [13] = qHTS assay for small molecule antagonists of the retinoid-related orphan receptor gamma (ROR-gamma) signaling pathway - cell viability counter screen (AID 720652; active = well fitted curve in the direction sought with a large enough effect in the repeat runs; an effect the other way counts as inactive or inconclusive;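 note: CHO reporter cells with doxycycline-induced ROR-gamma expression; compound exposure lasted 16 hr before ATP read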); conditions: RORgamma reporter cell line viability counter screen; series mostly up to 92.2 µM
# Method in brief: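 Steps: seed CHO cells bearing TET-inducible ROR and ROR response element-luciferase; rest 5 hr at 37 C; add compound, then doxycycline; incubate 16 hr; add CellTiter-Glo and read luminescence as ATP-based viability.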
# [14] = Cell Viability - MRC5 (AID 434); conditions: MRC5 lung fibroblast viability, qHTS;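 note: potency is the fitted concentration of half-maximal effect; cells exposed to compound for 40 hours at 37 °C; potency reflects cytotoxicity seen as loss of intracellular ATP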
# Method in brief: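 ATP luminescence read-out (CellTiter-Glo, 20 min RT) after 40 hr, 37 °C compound exposure of 1500 MRC5 cells/well. Data normalized to DMSO (basal) and 100 uM tamoxifen (100% inhibition); AC50 from standard Hill equation.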
# [15] = MultiTox-Fluor Cytotoxicity Assay - LYMP1-002 - Dead Cells (AID 960; active = well fitted curve in the direction sought with a large enough effect; an effect the other way counts as inactive or inconclusive; note: nearly all actives have a fitted effect of over 60% in size); conditions: LYMP1-002 lymphoblastoid cells, dead-cell protease fluorescence; series mostly up to 46.1 µM
# Method in brief: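 Cells were plated, rested 5 hr, then treated with compound dilution series for 16 hr at 37 C. After adding substrate reagent and 60 min at room temperature, dead-cell protease fluorescence gave concentration-response curves fitted by the Hill equation.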
# [16] = target: Estrogen receptor (Homo sapiens) (UniProt P03372); assay: qHTS assay for small molecule agonists of estrogen receptor alpha signaling (AID 588514); conditions: ER-alpha-UAS-bla HEK293, beta-lactamase ratio, 18 h; series mostly up to 76.8 µM; note: nearly all actives have a fitted effect of over 70% in size
# Method in brief: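 Efficacy is expressed against 20 nM 17-beta-estradiol (100%) and DMSO basal (0%); EC50 from Hill equation. Assay: beta-lactamase reporter in ER-alpha-UAS-bla HEK 293 cells, 18 h compound incubation, CCF4 detection.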
# [17] = target: Vitamin D3 receptor (Homo sapiens) (UniProt P11473); assay: qHTS assay for small molecule antagonists of vitamin D receptor signaling (AID 588541); conditions: HEK293T VDR-UAS-bla, beta-lactamase ratio, antagonist mode; series mostly up to 76.7 µM;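 note: receptor activated by calcitriol during compound treatment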
# Method in brief: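 VDR-UAS-bla HEK293T cells in 2% charcoal-stripped FBS were stimulated with 1-alpha,25-dihydroxyvitamin D3 (3 nM final) plus compound for 16 h at 37 C. The beta-lactamase CCF4 readout was normalized to 50 nM agonist and DMSO, and Hill fits gave IC50.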
# [18] = target: Vitamin D3 receptor (Homo sapiens) (UniProt P11473); assay: qHTS assay for small molecule agonists of vitamin D receptor signaling (AID 588543); conditions: HEK293T VDR-UAS-bla, beta-lactamase ratio, 16 h; series mostly up to 76.8 µM
# Method in brief: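 Agonist-mode beta-lactamase reporter: HEK293T VDR-UAS-bla cells in charcoal-stripped 2% FBS, compound series 16 h 37 C, CCF4 2 h RT. EC50 from Hill fit, scaled against DMSO and 50 nM calcitriol control.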
# [19] = target: Peroxisome proliferator-activated receptor gamma (Homo sapiens) (UniProt P37231); assay: qHTS assay for small molecule antagonists of peroxisome proliferator-activated receptor gamma signaling (AID 588537; active = well fitted inhibition curve with a large enough effect in the signal ratio, with a control signal flat, not every such curve was filed as active; the % refers to the signal ratio;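 note: reporter cells co-stimulated with 50 nM rosiglitazone agonist during compound treatment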); conditions: HEK293 PPARg-UAS-bla, beta-lactamase ratio, antagonist mode; series mostly up to 76.8 µM
# Method in brief: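 Fluorescence at 460 and 530 nm (405 nm excitation) reported beta-lactamase cleavage of CCF4 after 2 h room-temperature loading. HEK293 reporter cells in 1% charcoal/dextran-treated FBS had received compound and rosiglitazone for 16 h.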
# [20] = qHTS assay to identify small molecules that stimulate interleukin-8 (IL-8) secretion (AID 651758; active = well fitted activation curve with a large enough effect in the signal ratio; the % refers to the signal ratio); conditions: HTRF ratio (665/615); series mostly up to 92.2 µM
# Method in brief: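 Compounds are added to THP-1 cells (2000 per well) and left 16 hrs at 37 C. A labeled anti-IL-8 antibody pair is then added, and IL-8 secretion is measured by time-resolved FRET after 1-3 hrs at room temperature.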
# Sequence of Thyroid hormone receptor beta (Homo sapiens) (P10828 whole entry, looked up): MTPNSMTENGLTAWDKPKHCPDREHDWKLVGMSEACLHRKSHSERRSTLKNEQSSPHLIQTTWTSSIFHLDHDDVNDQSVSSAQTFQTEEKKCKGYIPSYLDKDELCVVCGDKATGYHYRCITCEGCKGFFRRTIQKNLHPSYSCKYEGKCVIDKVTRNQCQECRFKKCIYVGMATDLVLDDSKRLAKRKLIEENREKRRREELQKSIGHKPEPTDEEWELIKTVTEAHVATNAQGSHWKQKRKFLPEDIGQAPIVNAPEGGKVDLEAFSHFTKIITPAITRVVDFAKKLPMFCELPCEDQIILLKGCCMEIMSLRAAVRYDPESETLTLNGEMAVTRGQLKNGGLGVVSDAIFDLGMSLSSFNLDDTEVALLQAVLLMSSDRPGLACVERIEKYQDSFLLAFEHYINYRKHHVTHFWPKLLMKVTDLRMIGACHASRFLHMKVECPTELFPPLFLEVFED
# Sequence of Vitamin D3 receptor (Homo sapiens) (P11473 whole entry, looked up): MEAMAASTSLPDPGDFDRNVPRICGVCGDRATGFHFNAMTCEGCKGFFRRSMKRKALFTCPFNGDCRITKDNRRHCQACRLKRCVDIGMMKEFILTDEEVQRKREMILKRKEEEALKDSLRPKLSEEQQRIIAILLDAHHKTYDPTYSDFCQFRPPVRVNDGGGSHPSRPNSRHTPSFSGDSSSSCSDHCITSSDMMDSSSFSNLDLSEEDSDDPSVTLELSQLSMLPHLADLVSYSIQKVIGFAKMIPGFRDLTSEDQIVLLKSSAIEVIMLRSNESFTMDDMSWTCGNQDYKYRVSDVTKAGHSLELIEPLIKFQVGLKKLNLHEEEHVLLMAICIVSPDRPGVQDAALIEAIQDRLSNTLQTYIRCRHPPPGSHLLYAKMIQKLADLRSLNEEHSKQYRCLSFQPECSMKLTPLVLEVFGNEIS
# Sequence of Estrogen receptor (Homo sapiens) (P03372 whole entry, looked up): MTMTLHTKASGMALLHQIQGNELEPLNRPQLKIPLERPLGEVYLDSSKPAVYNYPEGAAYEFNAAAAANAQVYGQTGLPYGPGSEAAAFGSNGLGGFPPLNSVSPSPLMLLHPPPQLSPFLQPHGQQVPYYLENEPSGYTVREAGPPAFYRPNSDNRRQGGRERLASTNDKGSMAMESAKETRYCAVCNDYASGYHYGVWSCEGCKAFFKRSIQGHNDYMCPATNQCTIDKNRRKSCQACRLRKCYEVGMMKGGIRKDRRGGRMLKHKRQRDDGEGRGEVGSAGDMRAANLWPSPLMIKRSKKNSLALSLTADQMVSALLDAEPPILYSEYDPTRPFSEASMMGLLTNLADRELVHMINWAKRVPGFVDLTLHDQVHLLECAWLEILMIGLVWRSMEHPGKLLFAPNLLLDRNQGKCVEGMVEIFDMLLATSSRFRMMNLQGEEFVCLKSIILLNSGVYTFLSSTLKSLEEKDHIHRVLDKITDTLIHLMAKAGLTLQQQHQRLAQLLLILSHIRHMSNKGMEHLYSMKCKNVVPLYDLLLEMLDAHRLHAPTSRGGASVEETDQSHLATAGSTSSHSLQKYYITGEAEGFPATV
# Sequence of Glucocorticoid receptor (Homo sapiens) (P04150 whole entry, looked up): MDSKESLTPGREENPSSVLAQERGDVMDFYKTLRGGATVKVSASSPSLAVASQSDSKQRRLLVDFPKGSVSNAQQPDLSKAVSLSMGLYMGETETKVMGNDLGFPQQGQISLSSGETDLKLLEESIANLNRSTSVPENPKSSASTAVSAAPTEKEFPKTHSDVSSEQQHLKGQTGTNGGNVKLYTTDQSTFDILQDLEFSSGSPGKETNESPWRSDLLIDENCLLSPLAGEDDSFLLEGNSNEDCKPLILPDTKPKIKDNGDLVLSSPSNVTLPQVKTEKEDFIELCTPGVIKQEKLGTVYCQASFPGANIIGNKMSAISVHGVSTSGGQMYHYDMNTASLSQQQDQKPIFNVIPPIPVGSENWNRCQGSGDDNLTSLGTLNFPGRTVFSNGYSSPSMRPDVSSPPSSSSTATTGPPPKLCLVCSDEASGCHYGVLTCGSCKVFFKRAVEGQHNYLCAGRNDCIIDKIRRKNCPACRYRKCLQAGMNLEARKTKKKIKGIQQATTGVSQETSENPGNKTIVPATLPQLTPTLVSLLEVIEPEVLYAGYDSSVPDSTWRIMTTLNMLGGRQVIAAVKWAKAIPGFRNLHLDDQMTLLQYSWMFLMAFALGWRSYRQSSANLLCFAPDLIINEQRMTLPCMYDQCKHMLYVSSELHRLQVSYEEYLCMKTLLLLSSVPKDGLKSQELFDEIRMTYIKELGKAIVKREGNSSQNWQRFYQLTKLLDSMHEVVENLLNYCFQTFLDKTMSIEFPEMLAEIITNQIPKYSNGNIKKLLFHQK
# Sequence of Peroxisome proliferator-activated receptor delta (Homo sapiens) (Q03181 whole entry, looked up): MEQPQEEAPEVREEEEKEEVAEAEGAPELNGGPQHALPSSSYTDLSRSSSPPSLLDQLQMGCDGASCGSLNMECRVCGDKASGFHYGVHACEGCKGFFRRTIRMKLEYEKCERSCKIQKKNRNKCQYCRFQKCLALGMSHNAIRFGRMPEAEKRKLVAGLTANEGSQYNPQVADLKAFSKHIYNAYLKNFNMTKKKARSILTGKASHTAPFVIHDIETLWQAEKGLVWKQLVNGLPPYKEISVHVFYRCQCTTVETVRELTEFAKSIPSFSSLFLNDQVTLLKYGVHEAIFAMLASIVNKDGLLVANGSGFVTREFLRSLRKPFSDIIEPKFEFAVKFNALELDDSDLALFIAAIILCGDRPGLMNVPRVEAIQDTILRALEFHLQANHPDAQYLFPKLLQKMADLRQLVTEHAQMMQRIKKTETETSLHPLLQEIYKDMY
# Sequence of Peroxisome proliferator-activated receptor gamma (Homo sapiens) (P37231 whole entry, looked up): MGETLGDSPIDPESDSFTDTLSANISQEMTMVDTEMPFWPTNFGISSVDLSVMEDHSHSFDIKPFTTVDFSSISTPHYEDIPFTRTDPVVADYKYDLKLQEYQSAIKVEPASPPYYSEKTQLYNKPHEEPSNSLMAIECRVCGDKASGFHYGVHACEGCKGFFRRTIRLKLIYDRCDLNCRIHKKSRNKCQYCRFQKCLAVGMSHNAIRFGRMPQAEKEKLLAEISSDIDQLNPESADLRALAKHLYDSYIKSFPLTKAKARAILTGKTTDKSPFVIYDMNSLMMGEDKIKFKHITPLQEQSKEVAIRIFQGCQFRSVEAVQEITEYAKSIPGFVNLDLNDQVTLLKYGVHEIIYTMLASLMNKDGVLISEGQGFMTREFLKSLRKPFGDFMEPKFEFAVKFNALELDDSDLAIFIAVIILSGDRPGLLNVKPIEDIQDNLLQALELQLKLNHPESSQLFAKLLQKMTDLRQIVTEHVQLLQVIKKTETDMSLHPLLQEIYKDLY
Structure (SMILES),Potency [1],Potency [2],Potency [3],Potency [4],activation [5],outcome [6],max response [7],outcome [8],outcome [9],activity change % (negative = inhibition) [10],Potency [11],activation [12],Potency [13],Potency [14],Potency [15],Potency [16],outcome [17],outcome [18],Potency [19],Potency [20]
ClCCOCCCl,> 92 µM (inactive),inactive,inactive,inactive,0.183% (inactive),inactive,5.43%,inactive,inactive,0.0195% (inactive),inactive,-0.467% (inactive),inactive,–,–,–,–,–,–,–
BrCCc1ccccc1,–,inactive,inactive,inactive,–,inactive,-20.6%,inactive,inactive,-8.86% (inactive),inactive,-1.06% (inactive),–,> 92 µM (inactive),inactive,–,–,–,–,–
Brc1cccc(-c2ccccc2)c1,> 92 µM (inactive),inactive,inactive,inactive,-4.94% (inactive),inactive,–,–,–,0.106% (inactive),–,–,inactive,–,inactive,inactive,inactive,inactive,–,–
O=C(O)CCl,> 92 µM (inactive),inactive,inactive,inactive,1.7% (inactive),–,–,–,–,-0.364% (inactive),42.2 µM (active),–,–,–,inactive,–,inactive,–,inactive,–
c1ccc2c(c1)CCNC2,–,inactive,inactive,inactive,–,–,5.94%,inactive,–,–,inactive,0.526% (inactive),–,> 92 µM (inactive),inactive,–,inactive,inactive,inactive,–
Cc1ccc(N)c(N)c1,–,inactive,5.01 µM (active),–,0.413% (inactive),–,–,–,–,-28.6% (inactive),37.6 µM (active),-0.795% (inactive),–,> 92 µM (inactive),–,–,inactive,inactive,–,–
CSSC,–,inactive,inactive,inactive,–,–,–,–,–,-18.7% (inactive),inactive,–,inactive,> 92 µM (inactive),inactive,–,inactive,inactive,–,inactive
CC(=O)CCC(C)=O,–,inactive,inactive,inactive,-5.45% (inactive),inactive,-12.7%,inactive,–,15% (inactive),inactive,–,inactive,> 92 µM (inactive),inactive,inactive,–,inactive,–,–
CC(C)(OOC(C)(C)c1ccccc1)c1ccccc1,> 92 µM (inactive),–,inactive,inactive,-3.95% (inactive) and 1.36% (inactive),inactive,42.8% and 13.3%,inactive,inactive,6.91% (inactive),inactive,0.182% (inactive) and -0.836% (inactive),inactive,–,inactive,–,inactive,–,–,–
O=S(=O)(Cl)c1ccccc1,–,inactive,–,–,–,–,7.79% and -11.8%,inactive,–,-1.94% (inactive) and -0.791% (inactive),inactive,0.118% (inactive) and -0.385% (inactive),inactive,> 92 µM (inactive),inactive,–,inactive,inactive,inactive,–
CC(C)C#N,–,inactive,inactive,–,1.53% (inactive),inactive,-11.5%,inactive,inactive,-3.27% (inactive),–,-0.872% (inactive),inactive,> 92 µM (inactive),inactive,–,–,–,inactive,inactive
NNC(N)=S,–,inactive,inactive,–,0.137% (inactive),–,–,–,–,4.76% (inactive),–,–,inactive,> 92 µM (inactive),inactive,inactive,inactive,inactive,inactive,inactive
Oc1cc(Cl)ccc1Cl,–,inactive,inactive,inactive,0.0862% (inactive) and 2.52% (inactive),inactive,32.2% and -9.59%,inactive,inactive,-3.5% (inactive),inactive,-0.753% (inactive) and -0.792% (inactive),–,> 92 µM (inactive),inactive,–,inactive,inactive,inactive,inactive
